Screening data (PubChem BioAssay)
GluA2 TARP mod: modulates AMPAR-stargazin complexes | O88602+P19491 | HEK293 GluA2+stargazin, membrane potential dye (FDSS), glutamate EC50; hits were called plate by plate, in both directions | calls only at 30 µM | 3.5% of 40,000 active;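 active = any of four per-well response measures lying three or more SD from its plate-wide compound average, in either direction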
GIRK2 act: GIRK2 channel activators by thallium flux | HEK293 GIRK2/NPY4 cells, thallium flux fluorescence | activation (% efficacy), % for hits at 37.5 µM | 34,000 tested, under 10 active;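 active = primary screen hit, no activity in plain HEK293 cells, and in GIRK2-only cells above 5% efficacy rising with concentration; inactive = the rest, including fluorescent compounds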;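 also: efficacy is normalized control-subtracted fluorescence 15 s after thallium addition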
Target sequence (P48051 whole entry, looked up): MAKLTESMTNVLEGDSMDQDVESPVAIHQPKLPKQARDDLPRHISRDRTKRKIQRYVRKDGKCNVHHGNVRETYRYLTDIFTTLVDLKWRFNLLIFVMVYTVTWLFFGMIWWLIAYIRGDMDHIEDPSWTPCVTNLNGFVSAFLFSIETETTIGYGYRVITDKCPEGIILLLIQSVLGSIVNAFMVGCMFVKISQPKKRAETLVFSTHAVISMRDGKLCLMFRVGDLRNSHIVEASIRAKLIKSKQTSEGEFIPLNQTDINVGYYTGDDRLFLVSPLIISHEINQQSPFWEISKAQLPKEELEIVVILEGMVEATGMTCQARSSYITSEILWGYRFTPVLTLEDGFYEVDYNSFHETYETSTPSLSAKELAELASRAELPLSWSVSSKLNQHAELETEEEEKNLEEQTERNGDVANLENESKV
Starred values were filed as active, the others as inactive. The entries come from a sample that favours hits as a whole.

`O=C(NCCN1CCOC(c2ccccc2)C1)c1ccc2ccccc2c1` (stereo unspecified) gave GluA2 TARP mod inactive and GIRK2 act inactive.
For CC(C)(C)N1CC(c2nc3ccccc3n2Cc2ccc(Cl)cc2)CC1=O (stereo unspecified) the results were GluA2 TARP mod inactive.
O=C(CC1CCCCC1)N1CCN(c2ncnc3c2nnn3-c2ccc(Cl)cc2)CC1 was read as GluA2 TARP mod inactive and GIRK2 act inactive.
`COCCn1c(C(=O)Nc2ccccc2)cc2c(=O)n(C)c(=O)n(C)c21` gave GluA2 TARP mod inactive and GIRK2 act inactive.
`O=C(COc1ccc2ccccc2c1)NCCCCN1CCOC(c2ccccc2)C1` (stereo unspecified) gave GIRK2 act inactive.
For O=C(O)C1CCCCN1S(=O)(=O)c1ccccc1[N+](=O)[O-] (stereo unspecified) the results were GluA2 TARP mod inactive.
COc1ccc(NC(=O)Nc2ccc3c(c2)CC(=O)N3C)c(OC)c1 was read as GluA2 TARP mod inactive and GIRK2 act inactive.
Cc1ccc(S(=O)(=O)N2CCCc3ccc(NS(=O)(=O)c4ccccc4)cc32)cc1 was read as GluA2 TARP mod active and GIRK2 act inactive.
For Cn1cccc1C(CNC(=O)c1ccc(F)cc1)N1CCOCC1 (stereo unspecified) the results were GluA2 TARP mod active and GIRK2 act inactive.
`Cc1ccc(S(=O)(=O)c2c(C)nn(C(C)(C)C)c2OC(=O)c2cccc(C)c2)cc1` gave GluA2 TARP mod inactive.
Screening COc1ccc([N+](=O)[O-])cc1NC(=O)c1ccc(S(=O)(=O)N(C)C2CCCC2)cc1 returned GluA2 TARP mod inactive.
`CN1C(=O)Cc2cc(NC(=O)/C=C/c3ccccc3)ccc21` gave GluA2 TARP mod active and GIRK2 act inactive.
Screening CC(C)(C)n1ncc2c(=O)n(NC(=O)c3cc(Br)ccc3Cl)cnc21 returned GluA2 TARP mod active and GIRK2 act inactive.
O=S(=O)(NCC(O)c1ccc(C(F)(F)F)cc1)c1ccc2c(c1)OCCO2 (stereo unspecified) was read as GluA2 TARP mod inactive and GIRK2 act inactive.
`O=C1CC(c2nc3ccccc3n2CC(O)COc2ccccc2)CN1c1cccc(F)c1` (stereo unspecified) gave GluA2 TARP mod inactive and GIRK2 act inactive.
For CN1C(=O)C(C)(C)COc2cc(NC(=O)c3ccc4nsnc4c3)ccc21 the results were GluA2 TARP mod active and GIRK2 act inactive.
Screening COc1ccc(S(=O)(=O)N2CCN(c3ccc(-c4ccncc4)nn3)CC2)c(OC)c1 returned GluA2 TARP mod active and GIRK2 act inactive.
`CCc1ccccc1NC(=O)CN(c1ccc(C)cc1)S(=O)(=O)c1ccsc1C(=O)OC` gave GluA2 TARP mod active and GIRK2 act inactive.
COc1cc(-c2ccc(=O)n(CC(N)=O)n2)cc(OC)c1OC was read as GluA2 TARP mod inactive.
Screening CC(=O)N1CCN(C(=O)Cc2csc(Nc3ccccc3)n2)CC1 returned GluA2 TARP mod inactive and GIRK2 act inactive.
`NS(=O)(=O)c1ccc(NC(=O)CN2C(=O)c3ccccc3S2(=O)=O)cc1` gave GluA2 TARP mod active and GIRK2 act inactive.
Screening C=CCn1c(=S)[nH]c2scc(-c3ccccc3)c2c1=O returned GluA2 TARP mod inactive and GIRK2 act inactive.
For COc1ccc(CCNC(=O)C(=O)NCc2ccc(Cl)cc2)cc1 the results were GluA2 TARP mod inactive.
CCNc1nc2c(c(=O)n(C)c(=O)n2C)n1CC(O)COc1ccc(C)c(C)c1 (stereo unspecified) was read as GluA2 TARP mod inactive.
Screening O=C(C1CC1)N1CCN(c2ncnc3c2nnn3-c2ccc(F)cc2)CC1 returned GluA2 TARP mod inactive.
`Cn1c(=O)c2c(SCC(=O)N3CCOCC3)ccnc2n(C)c1=O` gave GluA2 TARP mod active.
For CCN(C(=O)Cn1cc(-c2ccccc2)c(N2CCOCC2)n1)c1cccc(C)c1 the results were GluA2 TARP mod active and GIRK2 act inactive.
For CC(C)(C)c1cc(NC(=O)Cc2ccccc2Cl)n(CCO)n1 the results were GluA2 TARP mod inactive and GIRK2 act inactive.
Screening Cc1ccc(S(=O)(=O)c2nc(-c3ccccc3C)oc2N2CCC(C(N)=O)CC2)cc1 returned GluA2 TARP mod inactive and GIRK2 act inactive.
For Cc1n[nH]c(C)c1S(=O)(=O)N1CCC(Cn2c(C)nc3ccccc32)CC1 the results were GluA2 TARP mod inactive and GIRK2 act inactive.
Cc1ccc(OCC(O)Cn2c(N3CCCC3)nc3c2c(=O)n(C)c(=O)n3C)cc1C (stereo unspecified) was read as GluA2 TARP mod inactive.
For CCOC(=O)C1CCN(C(=O)C2(c3cccs3)CCOCC2)CC1 the results were GluA2 TARP mod inactive and GIRK2 act inactive.
Screening O=C(NCC(c1ccc(F)cc1)N1CCOCC1)Nc1cccc(Cl)c1 (stereo unspecified) returned GluA2 TARP mod inactive.
Screening CC(C)S(=O)(=O)c1ccc(CC(=O)N2CCC(c3cccs3)CC2)cc1 returned GluA2 TARP mod inactive and GIRK2 act inactive.
Screening CCc1ccc(-n2c(C)cn3c4c(=O)n(CCN5CCOCC5)c(=O)n(C)c4nc23)cc1 returned GluA2 TARP mod inactive.
`COc1ccc(N2C(=O)C3N=NN(CC(=O)Nc4ccc(F)c(Cl)c4)C3C2=O)cc1OC` (stereo unspecified) gave GluA2 TARP mod inactive.
Screening Cc1ccc2c(c1)CCCN2C(=O)c1nc(-c2cnccn2)no1 returned GluA2 TARP mod inactive and GIRK2 act inactive.
Screening Cc1ccc(-c2csc(NC(=O)c3ccc(S(=O)(=O)C(C)C)cc3)n2)cc1 returned GluA2 TARP mod inactive.
For CC(=O)N1CCc2ccc(NC(=O)c3ccno3)cc21 the results were GluA2 TARP mod active and GIRK2 act inactive.
COc1ccc(-c2c(C)nn3c(N4CCN(Cc5ccccc5)CC4)cc(C)nc23)cc1OC was read as GluA2 TARP mod active and GIRK2 act inactive.
Screening COc1ccc(/C=C2\Oc3c4c(cc(C)c3C2=O)OCN(C2CC2)C4)cc1OC returned GluA2 TARP mod inactive and GIRK2 act inactive.
`COc1ccc(Cl)cc1NC(=O)c1nnn(-c2ccc(C)c(F)c2)c1C` gave GluA2 TARP mod inactive.
Screening CCSc1ccc(CC(=O)Nc2nnc(-c3ccccc3OC)o2)cc1 returned GluA2 TARP mod inactive.
Screening O=C1c2ccccc2C(O)(Cc2ccccc2)N1C(c1ccccc1)c1ccccc1 (stereo unspecified) returned GluA2 TARP mod active.
CCCc1cc(=O)[nH]c(-n2nc(C3CC3)cc2NC(=O)Cc2ccc(-c3ccccc3)cc2)n1 was read as GluA2 TARP mod inactive and GIRK2 act inactive.
`O=C(CSCc1ccccc1)NCC1CCN(C(=O)c2cc3ccccc3o2)CC1` gave GluA2 TARP mod inactive and GIRK2 act inactive.
`O=C(CCS(=O)(=O)c1ccc(Cl)cc1)Nc1nnc(-c2ccccn2)o1` gave GluA2 TARP mod active and GIRK2 act inactive.
For Cc1cc(C)c2c(=O)[nH]c(SCC(N)=O)nc2n1 the results were GluA2 TARP mod active.
For COc1ccccc1C(=O)N(CCc1cccs1)c1nc2ccc(S(C)(=O)=O)cc2s1 the results were GluA2 TARP mod active and GIRK2 act inactive.
`CC1CCN(c2ccc(N3CCN(C(=O)c4cccs4)CC3)nn2)CC1` gave GluA2 TARP mod inactive and GIRK2 act inactive.
